Source: PubChem BioAssay AID743266 (National Center for Advancing Translational Sciences (NCATS), 2014)
Where “and” joins values, the source holds several entries; their conditions need not be identical. Equal entries are not always repeated. Hit rate of the full screen: of about 410,000 compounds, about 310 (0.076%) were called active. Inconclusive results (about 2%) are left out. Calls come from the whole dose curve; as a rule, active = well fitted activation curve with a large enough effect; inconclusive = small, poorly fitted or top-dose-only effect, or another doubt; inactive = no such curve, though single readings can be large or run the other way. Shown is part of a subset that was picked to be rich in actives. A structure can be active in one record and inactive in another.

Target: Parathyroid hormone/parathyroid hormone-related peptide receptor (Homo sapiens) (UniProt Q03431)
Assay: qHTS for PTHR1 Agonists: Primary Screen; note: nearly all actives have a fitted effect of over 55% in size
Settings: HEK293 GP2 PTHR1 cells, GloSensor cAMP luminescence, 1 h; series mostly up to 115 µM; activation: at the top concentration
From the text: The goal of the proposed studies is to discover new compounds that act as potent agonists on the parathyroid hormone receptor type-1 (PTHR1). The PTHR1 plays critical roles in maintaining blood calcium and phosphate levels, as well as in controlling bone remodeling. PTHR1 agonists could thus be useful for treating diseases such as hypoparathyroidism and osteoporosis. In the former disease, an agonist drug would help maintain normal blood calcium and phosphate levels under conditions of parathyroid hormone deficiency. In the latter disease, an agonist drug would stimulate new bone formation and thus reduce the risk of fracture, under conditions of bone fragility, as occurs in aging.
To that end, we performed a quantitative high-throughput screening (qHTS) of the Molecular Libraries Probe Centers Network (MLPCN) compound libraries at the NIH Chemical Genomics Center (NCGC) for the parathyroid hormone receptor type-1 (PTHR1) using a unique HEK-293-derived cell line (GP2) that expresses the PTHR1 and a glosensor cAMP reporter construct.
NIH Molecular Libraries Probe Production Centers Network [MLPCN]
NIH Chemical Genomics Center [NCGC]
Assay Submitter (PI): Thomas Gardella, Massachusetts General Hospital
4 microL are dispensed into a 1536-well micro plate to yield 3,000 cells/well. The plates are then incubated overnight, after which 4 microL of 0.5 mM of BIoTium Luciferin plus 0.5 mM IBMX are added. They are then incubated at 37 degree for one hour before 23 nL of compounds are added through pinning and then incubated at 37 degree again for another hour. After the plates are kept at room temperature for 15 min before they are read on the ViewLux to measure luminescence.
Potency is the fitted concentration of half-maximal effect.

Parathyroid hormone/parathyroid hormone-related peptide receptor (Homo sapiens), sequence (Q03431 whole entry, looked up): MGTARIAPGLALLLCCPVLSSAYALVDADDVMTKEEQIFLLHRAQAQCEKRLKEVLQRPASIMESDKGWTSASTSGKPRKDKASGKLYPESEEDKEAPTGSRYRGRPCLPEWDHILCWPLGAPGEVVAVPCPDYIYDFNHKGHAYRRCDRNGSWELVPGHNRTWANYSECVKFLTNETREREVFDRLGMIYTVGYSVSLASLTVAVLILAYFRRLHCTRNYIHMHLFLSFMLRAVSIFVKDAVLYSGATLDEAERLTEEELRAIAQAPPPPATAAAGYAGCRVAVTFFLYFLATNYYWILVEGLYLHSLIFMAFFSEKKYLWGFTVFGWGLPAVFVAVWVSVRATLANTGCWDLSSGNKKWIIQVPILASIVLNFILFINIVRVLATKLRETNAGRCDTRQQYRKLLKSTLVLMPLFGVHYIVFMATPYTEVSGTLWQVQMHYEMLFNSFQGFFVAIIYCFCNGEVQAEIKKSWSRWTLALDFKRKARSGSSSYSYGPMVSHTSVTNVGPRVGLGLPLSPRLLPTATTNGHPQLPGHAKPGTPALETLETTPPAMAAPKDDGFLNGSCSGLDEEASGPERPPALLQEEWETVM

| SMILES | activation | outcome | Potency |
| --- | --- | --- | --- |
| COC(=O)c1ccc(NC(=O)CCc2c(C)nc3c(c(C)nn3-c3ccc(C)cc3)c2C)cc1 | – | inactive | – |
| Cc1ccc(C)n1-c1nnc(N2CCC(C(=O)NCc3ccccc3Cl)CC2)s1 | -14.9% (inactive) | – | – |
| COc1ccc2c(c1)c(=O)c(C(=O)c1ccccc1)cn2CC(=O)Nc1ccc2c(c1)OCCO2 | – | inactive | – |
| CCCCC(=O)OC1=CN(Cc2ccccc2)S(=O)(=O)c2ccccc21 | 10.3% (inactive) | – | – |
| O=C(Cn1nc(C(F)(F)F)c2c1CCCC2)Nc1ccc(Cl)cc1 | -28.6% (inactive) | – | – |
| COc1ccccc1NC(=O)C(=O)c1cc(C)n(-c2ccccc2F)c1C | -6.56% (inactive) | – | – |
| CCC1CCCCN1CCCNC(=O)c1cc2c(Cl)nc3ccccc3c2s1 (stereo not drawn) | – | – | inactive and 25.1 µM (active) |
| Cc1nc(SCC(=O)Nc2ccc(C(=O)O)cc2)n[nH]1 | -16.7% (inactive) | – | – |
| Cn1c(=O)sc2cc(NS(=O)(=O)c3ccc(C(C)(C)C)cc3)ccc21 | – | inactive | – |
| Cc1ccc(CNC(=O)CCC(=O)N2Cc3ccccc3Oc3ncccc32)cc1 | – | – | inactive |
| CCCCSc1ncnc2c1sc1nc(N3CCOCC3)c3c(c12)CCCC3 | – | – | 79.4 µM (active) |
| CCc1nc2c(cnn2-c2ccc(C)cc2)c(=O)n1-c1ccc(C)cc1 | -39.6% (inactive) | – | – |
| CCOc1cc(CNC(=O)c2sc3ncnc(N(C)C4CCCCC4)c3c2C)ccc1OC | -11.1% (inactive) | – | – |
| Cc1ccc(C)c(N2CCN(S(=O)(=O)c3ccc4c(c3)C(C(C)C)C(=O)N4)CC2)c1 (stereo not drawn) | -24.8% (inactive) | – | – |
| O=C(NCCc1ccccc1)C(=O)NCC(c1ccco1)S(=O)(=O)c1ccccc1 (stereo not drawn) | -7.91% (inactive) | – | – |
| CN1CCN(C(CNC(=O)c2ccccc2F)c2ccc3c(c2)OCO3)CC1 (stereo not drawn) | 0.69% (inactive) | – | – |
| COc1ccc(CCNc2nc3c(-c4cccc(F)c4)nnn3c3ccccc23)cc1OC | – | inactive | – |
| COC(=O)c1ccccc1NC(=O)c1ccc2c(=O)n3c(nc2c1)CCCCC3 | – | inactive | – |
| CCC(C)c1ccc2oc(-c3ccc(NC(=O)c4cc5ccccc5o4)cc3)nc2c1 (stereo not drawn) | -31.3% (inactive) | – | – |
| CCCC12CN3CC(CCC)(CN(C1)C3c1c[nH]c3ccc(OC)cc13)C2=O (stereo not drawn) | -51.8% (inactive) | – | – |
| COc1cccc(NC(=O)N2CCN(C(=O)c3nsc4ccccc34)CC2)c1 | – | inactive | – |
| Cc1ccc(C(=O)Nc2c(C(=O)NC(C)(C)C)oc3ccccc23)cc1 | -7.11% (inactive) | – | – |
| CCN(CC)S(=O)(=O)c1ccc2c(c1)nc(CN(C)C(=O)Nc1ccc(Cl)cc1)n2C | – | inactive | – |
| CCN(CC)c1ccc(NS(=O)(=O)c2cc(-c3cc(C)no3)ccc2C)c(C)c1 | – | inactive | – |

| SMILES | activation | outcome | Potency |
| --- | --- | --- | --- |
| COc1ccc(OC)c(CNC(=O)CN2C(=O)CCn3nc(-c4cn(C)c5ccccc45)cc32)c1 | – | inactive | – |
| Cc1ccc(C)c(NC(=O)Cn2ccn(-c3ccc(F)cc3)c(=O)c2=O)c1 | -0.697% (inactive) | – | – |
| COc1ccc(CCNC(=O)c2nn(C)c3c2CSc2ccccc2-3)cc1OC | -94% (inactive) | – | – |
| COc1ccc(NC(=O)CSC2=Nc3ccccc3C3=NC(CC(=O)NCc4ccccc4OC)C(=O)N23)cc1Cl (stereo not drawn) | – | inactive | – |
| Cc1cccc(-c2nc(SCC(=O)Nc3cc(C)on3)c3c(=O)n(C)c(=O)n(C)c3n2)c1 | -35.6% (inactive) | – | – |
| COc1ccc(OCCn2cc(C(=O)C3CCCCC3)c3ccccc32)cc1 | -19% (inactive) | – | – |
| Cc1c(C(=O)NCc2ccccc2Br)oc2ccc3c(c12)C(=O)CC(C)(C)O3 | -38.2% (inactive) | – | – |
| COc1ccc(Cn2cc(C(=O)c3ccc(C)cc3)c(=O)c3cc(OC)c(OC)cc32)cc1 | – | inactive | – |
| COC(=O)c1cc(NC(=O)c2sc3ccccc3c2Cl)cc(C(=O)OC)c1 | – | inactive | – |
| COc1ccc(N2CCN(Cc3nc4c(c(=O)[nH]c(=O)n4C)n3Cc3ccc(Cl)cc3)CC2)cc1 | -14.2% (inactive) | – | – |
| COc1ccc(C2c3c(oc4ccccc4c3=O)C(=O)N2Cc2ccc3c(c2)OCO3)cc1 (stereo not drawn) | 15.8% (inactive) | – | – |
| Cc1nn2c(=O)cc(COC(=O)CNC(=O)c3ccc(F)cc3)nc2s1 | -21.7% (inactive) | – | – |
| O=C(NC1CCCCC1)c1ccc(Cn2c(SCc3ccccc3)nc3cccnc32)cc1 | – | inactive | – |
| CCN(CC)c1ccc(NC(=O)Cn2nc3c(cc2=O)CCCC3)c(C)c1 | – | inactive | – |
| Cc1nc2ccn(Cc3cccnc3)c(=O)c2cc1C(=O)N1CCN(c2ccccc2F)CC1 | – | inactive | – |
| CSc1ccc(CCNC(=O)c2cnn(-c3ccccc3)c2-n2cccc2)cc1 | -0.368% (inactive) | – | – |
| CCCn1c2ccccc2c2cnn(CC(=O)N(C)c3ccccc3CC)c(=O)c21 | -5.63% (inactive) | – | – |
| CCN(C(=O)Cn1cnc2sc(C)c(S(=O)(=O)N3CCN(c4ncccn4)CC3)c2c1=O)c1ccccc1F | – | inactive | – |
| Cc1[nH]c2ccccc2c1C(c1ccccc1)c1cccs1 (stereo not drawn) | – | inactive | – |
| Cn1c(=O)[nH]c(=O)c2c1nc(NCCc1ccccc1)n2Cc1ccc(F)cc1 | -6.1% (inactive) | – | – |
| CCOC(=O)c1c(S(=O)(=O)N2CCCC(C(=O)NCc3ccc(F)cc3)C2)c(C)n(CC)c1C (stereo not drawn) | -23.8% (inactive) | – | – |
| Cc1ccc(CNC(=O)CCc2c(C)nc3nc(CNC(=O)OC(C)(C)C)nn3c2C)cc1 | -17.4% (inactive) | – | – |
| CCOc1cc(C2C(C(=O)Nc3ccc(OC)cc3)=C(C)Nc3nc(SC)nn32)ccc1O (stereo not drawn) | 2.91% (inactive) | – | – |
| CCCn1c2ccccc2c2cnn(CC(=O)NCC3CCN(Cc4ccc(C)cc4)CC3)c(=O)c21 | -10.4% (inactive) | – | – |
